PubChem BioAssay AID1159580 (chemical genetic matrix, 2015)
“And” between values parts separate entries of the source, which are not always exact repeats. Equal entries are not always repeated. The campaign covered roughly 5,500 compounds. About 2,000 (36%) were called active. Not shown: some 18% with an inconclusive outcome. Cut-off read from the data, not from the text of the source: active = normalized growth mostly below about 0.91 (no sharp cut-off); inconclusive = no clear call, values can overlap the other calls; inactive = mostly above about 0.92. The list shows a part of the results.

Assay: chemical genetic growth profiling, strain panel (AID 1159580);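 note: tested at 20 µM; growth read once vehicle control cultures reached saturation at 30 °C; 1 = growth at the plate median or of vehicle wells; lower values mean less growth of the strain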
Settings: S. cerevisiae deletion strains, growth OD

Measured: normalized growth

O=C(O)c1cc(O)c(O)c(O)c1
inactive: locus YAL021C, strain ccr4, active compounds read low 1.05 | locus YAL026C, strain drs2, active compounds read low 1.03 | locus YAL030W, strain snc1, active compounds read low 1.02 | locus YBL061C, strain skt5, active compounds read low 1.03 | locus YBR009C, strain hhf1, active compounds read low 1.02 | locus YBR021W, strain FUR4, active compounds read low 1.03 | locus YBR023C, strain chs3, active compounds read low 1.04 | locus YBR171W, strain sec66, active compounds read low 1.03 | locus YBR229C, strain ROT2, active compounds read low 1.03 | locus YBR231C, strain swc5, active compounds read low 1.01 | locus YBR279W, strain paf1, active compounds read low 1.02 | locus YCL011C, strain gbp2, active compounds read low 1.02 | locus YCL016C, strain dcc1, active compounds read low 1.04 | locus YCL029C, strain bik1, active compounds read low 1.07 | locus YCL069W, strain vba3, active compounds read low 1.01 | locus YCR088W, strain abp1, active compounds read low 1.02 | locus YDL005C, strain med2, active compounds read low 1.02 | locus YDL035C, strain GPR1, active compounds read low 1.07 | locus YDL040C, strain nat1, active compounds read low 1.02 | locus YDL074C, strain BRE1, active compounds read low 1.14 | locus YDL101C, strain DUN1, active compounds read low 1.03 | locus YDL185W, strain tfp1, active compounds read low 1.03 | locus YDL192W, strain arf1, active compounds read low 1.03 | locus YDR001C, strain nth1, active compounds read low 1.01 | locus YDR069C, strain doa4, active compounds read low 1.01 | locus YDR101C, strain arx1, active compounds read low 0.996 | locus YDR137W, strain rgp1, active compounds read low 1.13 | locus YDR150W, strain NUM1, active compounds read low 1.03 | locus YDR159W, strain sac3, active compounds read low 0.987 | locus YDR162C, strain NBP2, active compounds read low 1.04 | locus YDR195W, strain ref2 0.996 | locus YDR297W, strain sur2, active compounds read low 1.02 | locus YDR318W, strain mcm21, active compounds read low 1.04 | locus YDR334W, strain swr1, active compounds read low 1.04 | locus YDR335W, strain msn5, active compounds read low 1.02 | locus YDR388W, active compounds read low 1.02 | locus YDR392W, strain spt3, active compounds read low 0.993 | locus YDR502C, strain sam2, active compounds read low 1.04 | locus YEL003W, strain gim4, active compounds read low 0.996 | locus YEL037C, strain rad23, active compounds read low 1.02 | locus YEL061C, strain CIN8 (second series), active compounds read low 1.02 | locus YEL061C, strain CIN8, active compounds read low 1.03 | locus YER015W, strain faa2, active compounds read low 1 | locus YER016W, strain bim1, active compounds read low 1.04 | locus YER110C, active compounds read low 1.02 | locus YER111C, strain swi4, active compounds read low 1.02 | locus YER155C, strain BEM2 (second series), active compounds read low 1.08 | locus YER155C, strain BEM2, active compounds read low 1.03 | locus YER167W, strain BCK2, active compounds read low 1.03 | locus YFR010W, strain ubp6, active compounds read low 0.998 | locus YGL078C, strain dbp3, active compounds read low 1.03 | locus YGL086W, strain mad1, active compounds read low 1.03 | locus YGL167C, strain pmr1, active compounds read low 1.02 | locus YGL173C, strain kem1, active compounds read low 0.994 | locus YGL227W, strain vid30, active compounds read low 1.02 | locus YGL240W, strain doc1, active compounds read low 1.01 | locus YGL248W, strain PDE1, active compounds read low 1.08 | locus YGL253W, strain hxk2, active compounds read low 1.03 | locus YGR078C, strain PAC10, active compounds read low 1.04 | locus YGR135W, strain pre9, active compounds read low 1.07 | locus YGR252W, strain gcn5, active compounds read low 1.07 | locus YHR013C, strain ard1, active compounds read low 1.04 | locus YHR027C, strain rpn1, active compounds read low 1.01 | locus YHR030C, strain SLT2, active compounds read low 0.966 | locus YHR079C, strain IRE1 (second series), active compounds read low 1.03 | locus YHR079C, strain IRE1, active compounds read low 0.969 | locus YHR094C, strain hxt1, active compounds read low 1.02 | locus YHR129C, strain ARP1, active compounds read low 1.05 | locus YHR142W, strain chs7, active compounds read low 1.03 | locus YHR200W, strain rpn10, active compounds read low 1.02 | locus YIL066C, strain RNR3, active compounds read low 1.05 | locus YIL073C, strain SPO22, active compounds read low 1.23 | locus YIL125W, strain kgd1, active compounds read low 1.02 | locus YIR030C, strain dcg1, active compounds read low 1.05 | locus YJL092W, strain hpr5, active compounds read low 1.03 | locus YJL095W, strain BCK1 (second series), active compounds read low 1.03 | locus YJL095W, strain BCK1, active compounds read low 1.12 and 0.981 | locus YJL115W, strain asf1, active compounds read low 1.02 | locus YJL129C, strain trk1, active compounds read low 1.08 | locus YJL134W, strain LCB3, active compounds read low 1.03 | locus YJL154C, strain vps35, active compounds read low 1.03 | locus YJL164C, strain tpk1, active compounds read low 1.01 | locus YJL166W, strain qcr8, active compounds read low 1.04 | locus YJL168C, strain set2, active compounds read low 1.02 | locus YJL187C, strain SWE1 (second series), active compounds read low 1.07
